Screening data (PubChem)
An excerpt weighted towards active compounds, which were near 19% of everything screened.
HT1080 IDH1KD tx = toxicity to HT-1080 IDH1 knockdown cells (counter line). HT-1080 IDH1 knockdown viability, ATP luminescence, 48 h. Potency, µM (series often up to 46.1 µM), for the others: at the highest dose activity, negative = toxicity, actives largely listed as cytotoxic. 360,000 tested, 2% active. AID 686971;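 also: 0% = DMSO wells and -100% = cell-free medium wells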
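Viability of IDH1-knockdown HT-1080 fibrosarcoma cells was assessed by CellTiter-Glo after 48 h at 37 °C with titrated compound; concentration-effect curves were classified by fit quality and response size.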
DT40 TDP1 CPT = growth inhibition of DT40 Tdp1-/-;hTDP1 cells with camptothecin (screen for TDP1 inhibitors). chicken DT40 Tdp1-/-;hTDP1 cells + 20 nM CPT, ATP luminescence, 48 h. Potency, µM (titrated, usually from 46.2 µM), for the others: top-dose activity change, negative = growth inhibition, usual class: inhibitors. 420,000 tested, 12% active; also: nearly all actives have a fitted effect of over 55% in size
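Cell growth measured by CellTiter-Glo luminescence after a minimum 48 h, 37 C compound exposure with 20 nM CPT in Tdp1-knockout DT40 cells stably expressing hTDP1, seeded 400/well; qHTS titration format.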
DT40 TDP1 no CPT = qHTS for Inhibitors of human tyrosyl-DNA phosphodiesterase 1 (TDP1): qHTS in cells in absence of CPT. DT40 Tdp1-/- hTDP1 cells, no CPT, ATP luminescence, 48 h. Potency, µM (series often up to 46.2 µM), inactives show top-dose activity change, negative = growth inhibition, usual class: inhibitors. 420,000 tested, 15% active. AID 686978, 2013; also: nearly all actives have a fitted effect of over 55% in size
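No-CPT arm: Tdp1-/-;hTDP1 DT40 cells (400/well) plus compounds, incubated ≥48 hr at 37 °C. Readout CellTiter-Glo luminescence.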
KB-V1 MDR tox = KB-V1 MDR subline cytotoxicity; KB-V1 MDR cells viability, CellTiter-Glo, 72 h; Potency, µM (top dose mostly 46.1 µM), most hits filed as cytotoxic; 400,000 tested, 3.4% active; also: nearly all actives have a fitted effect of over 60% in size
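Cells of the MDR subline KB-V1 are plated, dosed with compound at multiple concentrations, and incubated 72 h at 37 degrees C; CellTiter-Glo is then added and luminescence read after 10 min.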
HT1080-NT tox = kills 2HG-producing HT-1080-NT fibrosarcoma cells; HT-1080-NT fibrosarcoma viability, CellTiter-Glo ATP luminescence, 48 h; AID 686970; 360,000 tested, 1.6% active; Potency, µM (doses to about 46.1 µM), inactives show at the top dose activity, negative = less viability, actives largely listed as cytotoxic;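 also: NT is the 2HG producing partner of a matched IDH1 knockdown line; 0% = DMSO-treated cells and -100% = media-only wells without cells; nearly all actives have a fitted effect of over 55% in size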
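Viability of the 2HG-overproducing fibrosarcoma line after 48 hours of compound exposure at 37 degrees C was determined by luminescence with CellTiter-Glo, and concentration-effect curves were then fitted and categorized.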
KB-3-1 cytotox = kills parental KB-3-1 adenocarcinoma cells; KB-3-1 viability, CellTiter-Glo ATP luminescence, 72 h; Potency, µM (top dose mostly 46.1 µM), hits mostly cytotoxic; 400,000 tested, 1.4% active; AID 1347075; also: nearly all actives have a fitted effect of over 60% in size
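Screening of KB-3-1 cells (DMEM, 10% FBS, phenol-red free) ran from lowest to highest compound concentration; after 72 h at 37 °C viability was read luminescently and curves fitted.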
The depositor's hits bear a star; [ ] = another dose, or the depositor's remark. Calls follow the shape of the dose curve; as a rule, active = well fitted curve in the direction sought with a large enough effect; inconclusive = small, poorly fitted or top-dose-only effect, or another doubt; inactive = no such curve, though single readings can be large; an effect the other way counts as inactive or inconclusive. Unless noted, % is scaled to controls: 0 for no effect and ±100 for the full control effect; potency is read from the fitted curve at half-maximal effect.

O=C(NC1CCC1)C1CCC(=O)N(Cc2ccccc2F)C1 (stereo not drawn) was read as HT1080 IDH1KD tx 4%, DT40 TDP1 CPT 3%, DT40 TDP1 no CPT -4%, KB-V1 MDR tox inconclusive, HT1080-NT tox -1% and KB-3-1 cytotox inactive.
Screening Cc1ccc(C2c3cccn3CCN2S(=O)(=O)c2ccc([N+](=O)[O-])cc2)cc1 (stereo not drawn) returned DT40 TDP1 CPT inconclusive, DT40 TDP1 no CPT 18µM*, KB-V1 MDR tox inactive and KB-3-1 cytotox inactive.
`COCCN=c1scc(-c2ccco2)n1/N=C/c1ccc(O)c(O)c1O` gave HT1080 IDH1KD tx -14%, DT40 TDP1 CPT inconclusive, DT40 TDP1 no CPT inconclusive, KB-V1 MDR tox inconclusive, HT1080-NT tox -8% and KB-3-1 cytotox inactive.
`CCCOc1ccc(CNC(=O)c2cc3ccccn3n2)cc1` gave DT40 TDP1 CPT inconclusive, DT40 TDP1 no CPT inconclusive, KB-V1 MDR tox inactive and KB-3-1 cytotox inactive.
COc1ccccc1CNC(=O)CSc1ccsc1[N+](=O)[O-] was read as HT1080 IDH1KD tx -6%, DT40 TDP1 CPT inconclusive, DT40 TDP1 no CPT -16%, KB-V1 MDR tox inactive, HT1080-NT tox 2% and KB-3-1 cytotox inactive.
Screening CCOC(=O)c1ccc(NC(=O)CSc2nc3ccccc3c(=O)n2CCNC(C)=O)cc1 returned DT40 TDP1 CPT -4%, DT40 TDP1 no CPT -18%, KB-V1 MDR tox inactive and KB-3-1 cytotox inactive.
CN(c1ccc(F)cc1)S(=O)(=O)c1ccc(Cl)c(C(=O)Nc2ccc3c(c2)CCC3)c1 was read as HT1080 IDH1KD tx -9%, DT40 TDP1 CPT 5.2µM*, DT40 TDP1 no CPT 3.7µM*, KB-V1 MDR tox inactive, HT1080-NT tox 3% and KB-3-1 cytotox inactive.
Screening CC(C)C(=O)N1CCN(c2ccc(NC(=O)c3ccc([N+](=O)[O-])o3)cc2)CC1 returned HT1080 IDH1KD tx 7.3µM*, DT40 TDP1 CPT 2.1µM*, DT40 TDP1 no CPT 12µM*, KB-V1 MDR tox inconclusive, HT1080-NT tox 12µM* and KB-3-1 cytotox inconclusive.
Screening CCc1cccc(C)c1NC(=O)Cn1c(=O)cc(C(F)(F)F)c2c(C)nn(C)c21 returned DT40 TDP1 CPT inconclusive, DT40 TDP1 no CPT inconclusive, KB-V1 MDR tox inactive and KB-3-1 cytotox inactive.
`C=CC(C1=CC(=O)C(OC)=C(OC)C1=O)c1ccccc1` (stereo not drawn) gave DT40 TDP1 CPT 0.82µM* and DT40 TDP1 no CPT 0.73µM*.
For BrC(/C=C\c1ccccc1)=N/Nc1nc(N2CCOCC2)nc(N2CCOCC2)n1 the results were HT1080 IDH1KD tx inconclusive, DT40 TDP1 CPT 7.3µM*, DT40 TDP1 no CPT 10µM*, KB-V1 MDR tox inactive, HT1080-NT tox inconclusive and KB-3-1 cytotox inactive.
Screening COc1ccc(N2CCN(Cc3nc4c(c(=O)[nH]c(=O)n4C)n3Cc3ccccc3F)CC2)cc1 returned DT40 TDP1 CPT -20% and DT40 TDP1 no CPT -5%.
O=C(/C=C/c1cc([N+](=O)[O-])ccc1OC(F)F)Nc1cccc(OC(F)F)c1 was read as HT1080 IDH1KD tx -12%, DT40 TDP1 CPT -4%, DT40 TDP1 no CPT -13%, KB-V1 MDR tox inactive, HT1080-NT tox -17% and KB-3-1 cytotox inactive.
For Cc1nc2ccn(Cc3cccs3)c(=O)c2cc1C(=O)N1CCN(c2ccc(F)cc2)CC1 the results were DT40 TDP1 CPT inconclusive, DT40 TDP1 no CPT inconclusive, KB-V1 MDR tox inactive and KB-3-1 cytotox inactive.
`COc1ccc(-c2cc3nc(-c4ccccc4)cc(N4CCC(O)CC4)n3n2)cc1` gave HT1080 IDH1KD tx inconclusive, DT40 TDP1 CPT inconclusive, DT40 TDP1 no CPT inconclusive, KB-V1 MDR tox inconclusive, HT1080-NT tox 18µM* and KB-3-1 cytotox inactive.
C/C(CC1CC(C)OC1=O)=N\NC(N)=S (stereo not drawn) was read as HT1080 IDH1KD tx 2%, DT40 TDP1 CPT -11%, DT40 TDP1 no CPT 15%, KB-V1 MDR tox inactive, HT1080-NT tox 3% and KB-3-1 cytotox inactive.
`CCOc1ccccc1OCC(=O)Nc1ccc(S(=O)(=O)N(C)C)cc1` gave HT1080 IDH1KD tx 2%, DT40 TDP1 CPT -13%, DT40 TDP1 no CPT -15%, KB-V1 MDR tox inactive, HT1080-NT tox 6% and KB-3-1 cytotox inactive.
CCc1ccc2c(c1)C(c1cccs1)=NNC(c1cccnc1)=N2 was read as HT1080 IDH1KD tx -13%, DT40 TDP1 CPT -29%, DT40 TDP1 no CPT -28%, KB-V1 MDR tox inactive, HT1080-NT tox -1% and KB-3-1 cytotox inactive.
CC1CCN(c2oc(-c3cccc4ccccc34)nc2C#N)CC1 was read as HT1080 IDH1KD tx -24%, DT40 TDP1 CPT -20%, DT40 TDP1 no CPT -19%, KB-V1 MDR tox inactive, HT1080-NT tox -5% and KB-3-1 cytotox inactive.
`COc1cc2c(C(F)(F)F)c(-c3ccc(C#N)cc3)oc(=O)c2cc1OC` gave HT1080 IDH1KD tx -3%, DT40 TDP1 CPT 0%, DT40 TDP1 no CPT -2%, KB-V1 MDR tox inactive, HT1080-NT tox 0% and KB-3-1 cytotox inactive.
`CSc1nc(C(=O)NCc2nc(-c3cccc(NC(=O)c4ccc(C)s4)c3)oc2C)cs1` gave DT40 TDP1 CPT 9%[9.04 µM] and DT40 TDP1 no CPT -2%.
Screening Cc1ccc(CN=C(Nc2ccccc2)NC2CCCCC2)cc1 returned HT1080 IDH1KD tx inconclusive, DT40 TDP1 CPT 21µM*, DT40 TDP1 no CPT 21µM*, KB-V1 MDR tox inactive, HT1080-NT tox -23% and KB-3-1 cytotox inactive.
N#Cc1cccc(-c2cncnc2NCc2ccccc2)c1 was read as DT40 TDP1 CPT -8% and DT40 TDP1 no CPT -17%.
`CCOc1ccc(N(C(C)C(=O)NCCSc2ccc(Cl)cc2)S(C)(=O)=O)cc1` (stereo not drawn) gave DT40 TDP1 CPT 16µM*, DT40 TDP1 no CPT 26µM*, KB-V1 MDR tox inactive and KB-3-1 cytotox inconclusive.
For Cc1nc2cccc(C(=O)NCc3ccccc3)c2o1 the results were HT1080 IDH1KD tx 5%, DT40 TDP1 CPT -10%, DT40 TDP1 no CPT -12%, KB-V1 MDR tox inactive, HT1080-NT tox 0% and KB-3-1 cytotox inactive.
